High-throughput results (PubChem BioAssay)
HSF1 inh – HSF1 inhibition; NIH3T3-HGL HSE-luciferase, MG132-induced, luminescence 8 h; active compounds read low; activity change, negative = inhibition, % at 7.5 µM (by protocol); 300,000 compounds, 0.77% hits; AID 2098;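 active = more than half of replicate wells show activity change below -50%, luminescence cut by over half; inconclusive = some wells, but at most half, below -50%; inactive = no replicate well below -50%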;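 note: luciferase reports HSF-1 transcriptional activity via heat shock element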
esBAF inh – blocks esBAF chromatin remodeling in mouse ES cells; 350,000 compounds, 2% hits; AID 602393; reporter increase, % at 12.5 µM; Bmi1-luciferase knock-in reporter, 24 h; 100% = twice the neutral-well signal; in the data active = activation above about 40%; inconclusive = no clear call, values can overlap the other calls;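 note: a rise in the Bmi1 reporter signal indicates esBAF inhibition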
Wnt bcat act – activates Wnt/beta-catenin signaling in a reporter cell assay; activator, plate reader; activation, % at 9.35 µM; 300,000 compounds, 1.2% hits; in the data active = activation above about 30%, passing the limit was not always enough; inconclusive = no clear call, values can overlap the other calls
MITF act – activators of MITF-driven TRPM1 promoter activity in SK-MEL-5 cells | SK-MEL-5 TRPM1-promoter luciferase, 24 h; % of positive control, neutral wells = 0 | activation, % at 12.5 µM | 300,000 compounds, 0.75% hits;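 active = mean activation of at least 80% with every replicate also reaching 80%; inconclusive = mean reaches 80% but some replicate falls short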
HSF-1 act – increases HSF-1 driven luciferase reporter signal | NIH3T3-HGL HSF-1 luciferase reporter, MG132, 8 h; 100% = twice DMSO control signal | activation, % at 9 µM | 300,000 compounds, 1.7% hits;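 active = mean replicate activation of at least 50% with a set share of replicates each reaching 50%; inconclusive = only one of those two conditions met; inactive = mean below 50% and too few replicates reaching it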
Hits are given with their value; n = inactive; u = inconclusive; x = no result shown. This is a sample that favours compounds with a hit; in the whole collection about 3.8% have one here.

SMILES	HSF1 inh	esBAF inh	Wnt bcat act	MITF act	HSF-1 act
O=C1Cc2c([nH]c3ccc(Br)cc23)-c2ccccc2N1	x	x	96	x	x
O=S1(=O)c2cccc3cccc(c23)N1Cc1nnc(-c2ccccc2Br)o1	n	n	n	n	73
Cc1cc(O)c(C(=O)/C=C/c2ccc(C(C)C)cc2)c(=O)o1	n	n	39	n	n
O=C(C[C@@H]1C[C@@H]2c3cc(NC(=O)c4ccc5c(c4)OCO5)ccc3O[C@@H]2[C@@H](CO)O1)NC1CCCC1	x	n	x	x	x
O=[N+]([O-])c1ccccc1N/N=C/c1ccccc1	n	44	n	x	n
COC(=O)c1ccccc1NN=Nc1ccccc1[N+](=O)[O-]	x	x	n	x	x
Cc1nn(-c2nc3ccccc3[nH]2)c(N)c1-c1ccc(Cl)cc1	x	61	n	n	x
COC(=O)c1ccccc1NC(=O)Nc1cc(C(C)(C)C)on1	n	n	u	n	n
COc1ccc(NC(=O)/C=C/c2ccc(Br)o2)cn1	n	n	n	n	n
COc1cccc(-c2csc(NC(C)=O)n2)c1	n	78	x	83	n
CCC(=O)Nc1c(C(=O)Nc2ccc3c(c2)OCCO3)oc2ccccc12	n	x	36	98	n
CCOC(=O)C1C(=O)OC(C)(C)C1C(C)C(=O)c1ccc(C)cc1 (stereo not drawn)	-52	n	n	x	n
O=C(CSc1nnc(NC(=O)c2ccccc2[N+](=O)[O-])s1)NC1CCCC1	n	n	n	n	n
COc1cccc(NC(=O)CSc2nc(N)cc(N)n2)c1	n	x	n	n	66
C#CCN1C(=O)S/C(=C/C=C/c2ccc(N(C)C)cc2)C1=O	x	79.3	44.8	n	x
CCN1CCN(c2ncnc3c2cnn3-c2ccccc2)CC1	n	n	n	87	n
COc1ccc(/C=C(\CC(=O)O)c2nc3ccccc3o2)cc1	n	69	n	n	n
Cc1ccc(/C(N)=N/OC(=O)CSc2ccccc2)cc1	n	x	u	n	62
O=C(NC(=O)c1ccccc1O)c1ccc(C(F)(F)F)cc1	n	x	n	x	91
O=C(Nc1ccccc1F)c1ccc(CSc2ncccn2)cc1	n	62	n	n	n
Cc1sc2ncnc(NCCc3ccc(S(N)(=O)=O)cc3)c2c1C	-51	n	x	n	n
CCOC(=O)C1(Cc2cccc(Cl)c2)CCCN(C(=O)c2c(CC)noc2C)C1 (stereo not drawn)	n	n	n	n	n
CCOc1cc(/C=N/NC(=O)c2ccccn2)ccc1OC(=O)c1cccs1	n	n	n	n	n
Cc1ccc(S(=O)(=O)Nc2ccc3c(c2)C(=O)N([C@@H](C)CO)C[C@H](C)[C@@H](CN(C)C(=O)c2ccccc2)OCCCC[C@@H](C)O3)cc1	x	n	x	x	x
O=[N+]([O-])c1ccc(N=Cc2sc3ccccc3c2O)cc1	-84.1	n	x	n	n
SMILES	HSF1 inh	esBAF inh	Wnt bcat act	MITF act	HSF-1 act
O=C(Nc1cccc(Cl)c1)N[C@H]1CC[C@H](CCNC(=O)C2CCCCC2)O[C@@H]1CO	x	n	x	x	x
CCOC(=O)C1(Cc2cccc(Cl)c2)CCCN(C(=O)CCOC)C1 (stereo not drawn)	n	n	n	n	n
Fc1ccccc1CSc1nnc(-c2ccccc2)o1	n	n	68	103	n
C[C@H](CO)N1C[C@H](C)[C@H](CN(C)S(=O)(=O)c2ccc(F)cc2)Oc2c(NC(=O)NC3CCCCC3)cccc2C1=O	x	n	x	x	x
CCOC(=O)c1c(C)c(C(=O)Nc2ccc3c(c2)OCO3)c(C)n1C	n	n	n	n	71
CCC(=O)N1[C@@H]2Cn3c(ccc(-c4ccncc4)c3=O)[C@H]1[C@@H](C(=O)N1CCc3ccccc3C1)[C@@H]2CO	x	n	x	x	x
O=C(Nc1cccc(C(F)(F)F)c1)c1csc(COCCO)n1	x	n	n	x	x
Cc1cc(N2CCCCC2)nc2ccc(NC(=O)CCC(=O)NCCC(C)C)cc12	n	74	43	x	n
O=C(Cc1ccccc1)N[C@@H]1CC[C@H](CC(=O)N2CCOCC2)O[C@@H]1CO	x	n	x	x	x
N#C[C@@H]1[C@@H](c2ccccc2)[C@H](CO)N1C(=O)C1CCCC1	x	n	x	x	x
C[C@H](O)C#Cc1ccc2c(c1)O[C@@H](CN(C)C(=O)CN(C)C)[C@H](C)CN([C@@H](C)CO)S2(=O)=O	x	n	x	x	x
O=C(NCCc1ccccc1F)C(=O)Nc1nccs1	n	n	36.6	n	n
COc1cccc(C(=O)NCC2CCCN2S(=O)(=O)c2ccccc2)c1 (stereo not drawn)	n	n	n	n	n
Cc1noc(C)c1NC(=O)Nc1ccc2c(c1)CC(=O)N([C@H](C)CO)C[C@H](C)[C@@H](CN(C)CC1CC1)O2	x	n	x	x	x
O=C(Nc1ncccc1O)c1ccc2c(c1)OCO2	n	n	54	n	n
CCN1C(=O)/C(=C2/Sc3ccccc3N2CC)SC1=S	n	n	n	n	n
CCCNC(=O)[C@H]1[C@H](CO)[C@H]2Cn3c(ccc(-c4ccccc4F)c3=O)[C@H]2N1C(=O)CC	x	n	x	x	x
COc1ccc(-c2csc(N3CCOCC3)n2)cc1OC	n	58.4	n	n	n
Cn1cc(C(=O)N/N=C/c2ccc(Br)c([N+](=O)[O-])c2)c2ccccc21	n	x	n	x	55
Cc1ccccc1OCc1nc(-c2ccc(NC(=O)c3ccco3)cc2)no1	x	n	n	103	x
COc1ccc(C(=O)Nn2c(SCc3cccc([N+](=O)[O-])c3)nc3ccccc3c2=O)cc1	n	n	x	n	n
Nc1ccccc1C#Cc1ccc2[nH]ccc2c1	n	82	u	n	n
CC(=O)c1sc(NC(=O)c2oc3ccc(F)cc3c2C)nc1C	x	50	39	n	x
Cn1nnnc1SCC(=O)Nc1nc2c(s1)CCCC2	x	n	u	93	x
C=CCn1cc(/C=N/N2C(=O)C3C4C=CC(C4)C3C2=O)c2ccccc21 (stereo not drawn)	n	x	n	n	n
SMILES	HSF1 inh	esBAF inh	Wnt bcat act	MITF act	HSF-1 act
O=C(N[C@@H]1CC[C@H](CCNC(=O)c2ccccc2F)O[C@@H]1CO)c1ccc2c(c1)OCO2	x	n	x	x	x
COc1ccccc1C(=O)N1C[C@H]2[C@@H](c3ccccc31)[C@H](CO)N2Cc1ccc(F)cc1	x	n	x	x	x
C[C@@H]1CN([C@H](C)CO)C(=O)c2cc(NC(=O)Cc3ccccc3)ccc2O[C@@H]1CN(C)C(=O)Nc1ccc(F)cc1	x	n	x	x	x
Cn1cnnc1SCC(=O)Nc1ccc2nc(SCc3ccccc3)sc2c1	n	68.6	n	n	n
CC#CC[N+](C)(C)CCCCCCCCCCCC	n	x	n	n	88.5
O=C(C[C@H]1CC[C@@H]2[C@H](COC[C@H](O)CN2S(=O)(=O)c2ccc(F)cc2)O1)N[C@@H]1CCN(Cc2ccccc2)C1	x	n	x	x	x
